Test results as given in PubChem BioAssay (NCI).
The panel holds about 79,000 compounds, 15% with a hit somewhere; the sample as a whole holds those more often. The source made the active and inactive calls. No stated cut-off is given here; in the data, active means growth inhibition above about 70%; inactive means the rest.

Legend:
[1] = NCI Yeast Anticancer Drug Screen. Data for the rad50 strain (AID 155);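 further: 0% = growth of vehicle-only cultures of the same strain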; details: S. cerevisiae rad50 strain growth inhibition, hits give high values
In short: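 Readout: growth inhibition relative to vehicle-treated cultures. Compound exposure was carried out in a genetically defined yeast strain deficient in DNA damage repair.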

[2] = NCI Yeast Anticancer Drug Screen. Data for the mec2-1 strain (AID 157); details: S. cerevisiae mec2-1 strain, hits give high values
In short: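 Strain: mec2-1 (DNA repair/cell cycle alteration). Compound exposure, then growth measured; inhibition expressed relative to vehicle.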

[3] = NCI Yeast Anticancer Drug Screen. Data for the sgs1 mgt1 strain (AID 161);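 further: 0% = growth of cultures given vehicle only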; details: S. cerevisiae sgs1 mgt1 strain, hits give high values
In short: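 Genetically altered yeast, compound exposure, growth inhibition relative to vehicle.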

[4] = NCI Yeast Anticancer Drug Screen. Data for the cln2 rad14 strain (AID 165);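 further: 0% = growth equal to vehicle treated cultures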; details: S. cerevisiae cln2 rad14 strain, hits give high values
In short: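 Compounds are applied to the cln2 rad14 yeast strain, and growth is then compared with that of vehicle-treated cultures to give inhibition.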

[5] = NCI Yeast Anticancer Drug Screen. Data for the bub3 strain (AID 167); details: S. cerevisiae bub3 mutant strain, hits give high values
In short: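 Readout: yeast growth inhibition, expressed relative to vehicle-only wells. The test organism is a mutant strain from a panel with lesions in DNA repair or checkpoint genes.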

[6] = NCI Yeast Anticancer Drug Screen. Data for the mlh1 rad18 strain (AID 175); details: S. cerevisiae mlh1 rad18 strain growth inhibition, hits give high values
In short: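 Read-out is yeast growth inhibition, calculated against vehicle-only controls. The compound was applied to a strain engineered with DNA damage repair alterations.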

[7] = at 5.0 µM (retest, dose inferred, filed as 0.5)
[8] = at 50.0 µM (retest, dose inferred, filed as 5.0)

Measured: growth inhibition

COc1cc(OC)c(OC)cc1/C=C\c1nccc2ccccc12
active: [1]; at 50.0 µM 92.9% | [2]; at 50.0 µM 92.5% | [3]; at 50.0 µM 93.7% | [5]; at 50.0 µM 91.3% | [6]; at 50.0 µM 94.2%
inactive: [1]; [7] 1% | [1]; [8] 51% | [2]; [7] -3% | [2]; [8] 12% | [3]; [7] -4% | [3]; [8] 23% | [4]; [7] 4% | [4]; [8] 0% | [4]; at 50.0 µM 65.4% | [5]; [7] -6% | [5]; [8] -6% | [6]; [7] -3% | [6]; [8] 12%

NCC(=O)N/N=C/c1ccc([N+](=O)[O-])o1
inactive: [1]; [7] 10% | [1]; [8] 24% | [1]; at 50.0 µM 5.1% | [2]; [7] 4% | [2]; [8] 17% | [2]; at 50.0 µM 44.3% | [3]; [7] 0% | [3]; [8] 15% | [4]; [7] -1% | [4]; [8] 5% | [4]; at 50.0 µM 27.6% | [5]; [7] 2% | [5]; [8] 11% | [5]; at 50.0 µM 37.2% | [6]; [7] 8% | [6]; [8] 30% | [6]; at 50.0 µM 20.4%
active: [3]; at 50.0 µM 73.2%

O=C1c2cc([N+](=O)[O-])cc3cc([N+](=O)[O-])cc(c23)C(=O)N1CCNCCN1C(=O)c2cc([N+](=O)[O-])cc3cc([N+](=O)[O-])cc(c23)C1=O
inactive: [2]; [7] 42% | [3]; [7] 64% | [3]; at 50.0 µM 42.4% | [4]; [7] 62% | [5]; [7] 61% | [6]; [7] 56%
active: [1]; [7] 86% | [1]; [8] 92% | [1]; at 50.0 µM 81.2% | [2]; [8] 89% | [2]; at 50.0 µM 89.2% | [3]; [8] 94% | [4]; [8] 90% | [4]; at 50.0 µM 70.3% | [5]; [8] 92% | [5]; at 50.0 µM 92.3% | [6]; [8] 92% | [6]; at 50.0 µM 76.3%
